Screening results as filed in PubChem BioAssay.
In the library only some 11% were active in any assay of this set; here they are far more common.
IMPase cell inh = membrane-permeable compound that blocks inositol monophosphatase; 120,000 tested, under 10 active; CHO-M1 cells, IP1 accumulation, HTRF TR-FRET ratio; P97697; inhibition (IP1 accumulation), % at 46.1 µM; active means well fitted curve in the direction sought with a large enough effect in the signal ratio, not every such curve was filed as active; inconclusive means small, poorly fitted or top-dose-only effect, or a change in a side signal; inactive means no such curve, though single readings can be large or run the other way; the % refers to the signal ratio;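 further: cells stimulated with carbachol in lithium chloride buffer; higher means more IMPase inhibition seen as more IP1 and lower FRET ratio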
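CHO-M1 cells (CHO stably expressing M1 receptor), compound up to 46 uM final, stimulated with carbachol (50 uM as added) in buffer with 50mM LiCl, pH 7.4, 30 min at 37C. Cytosolic IP1 read by TR-FRET; AC50 from Hill fits.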
PNC inhibitor = blocks assembly of the perinucleolar compartment; activity change (PNC), negative = inhibition, % at 10 µM; 3.1% of 140,000 active; PC3M PTB-GFP, PNC prevalence imaging, 16 h; hits give low values; AID 2417;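 active means readout at or below -70, meaning at least 70% loss of cells showing the perinucleolar compartment, a nuclear body marking cancer cells; inconclusive means readout between -30 and a set limit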
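Read-out is percentage of cells bearing a perinucleolar compartment, from automated 20x imaging of fixed, Hoechst-stained PC3M PTB-GFP cells. Cells were seeded 4 h, then exposed 16 h to compound (23 nl of library stock) in duplicate plates.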
HPGD block = blocks human HPGD enzyme activity; Potency, µM, hits mostly inhibitors; P15428; AID 894; purified HPGD, NADH fluorescence kinetic, PGE2 substrate; 4.3% of 150,000 active
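NADH formation kinetics: reaction with 30 uM PGE2 and 1 mM NAD+ (final), 20 nM enzyme, Tris-HCl pH 8 with Tween 20, after 15 min compound preincubation at room temperature. Fluorescence change, last versus first of five reads.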
ALOX12 inhib = 12-hLO (ALOX12) enzyme inhibition | P18054 | purified 12-hLO, xylenol orange hydroperoxide absorbance | Potency, µM (highest dose often 57.1 µM), most hits filed as inhibitors | 0.12% of 150,000 active | AID 1452; active means well fitted curve in the direction sought with a large enough effect; inconclusive means small, poorly fitted or top-dose-only effect, or another doubt; inactive means no such curve, though single readings can be large; an effect the other way counts as inactive or inconclusive; further: nearly all actives have a fitted effect of over 55% in size
Target sequence (P18054 whole entry, looked up): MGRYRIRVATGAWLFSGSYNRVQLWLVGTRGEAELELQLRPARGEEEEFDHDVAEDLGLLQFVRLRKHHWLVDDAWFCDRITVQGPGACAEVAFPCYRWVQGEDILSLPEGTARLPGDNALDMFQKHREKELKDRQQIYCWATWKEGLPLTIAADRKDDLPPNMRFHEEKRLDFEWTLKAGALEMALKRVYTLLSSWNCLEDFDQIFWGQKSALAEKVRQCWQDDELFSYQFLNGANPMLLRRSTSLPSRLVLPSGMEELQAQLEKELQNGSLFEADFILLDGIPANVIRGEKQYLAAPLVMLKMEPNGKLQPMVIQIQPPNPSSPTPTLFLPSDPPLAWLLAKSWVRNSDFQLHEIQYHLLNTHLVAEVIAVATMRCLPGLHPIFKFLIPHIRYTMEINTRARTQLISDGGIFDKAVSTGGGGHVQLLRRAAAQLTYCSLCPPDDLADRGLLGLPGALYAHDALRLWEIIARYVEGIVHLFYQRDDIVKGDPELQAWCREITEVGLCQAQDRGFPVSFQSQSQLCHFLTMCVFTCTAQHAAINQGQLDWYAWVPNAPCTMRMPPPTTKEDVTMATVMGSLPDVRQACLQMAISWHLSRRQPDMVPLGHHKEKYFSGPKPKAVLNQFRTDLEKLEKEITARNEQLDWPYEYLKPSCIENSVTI
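Hydroperoxide formation by human 12-lipoxygenase from 40 uM arachidonic acid was followed colorimetrically via ferric-xylenol orange complex, using the 573/405 nm absorbance ratio. Enzyme concentration was 150 nM, with 30 min reaction at room temperature.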
IMPase Li inh = IMPase inhibition in cells with lithium potentiation. CHO-M1 cells, IP1 TR-FRET (IP-One), carbachol + lithium. 0.35% of 210,000 active. Potency, µM (top dose mostly 59.4 µM), usual class: inhibitors. AID 1457; active means well fitted curve in the direction sought with a large enough effect; inconclusive means small, poorly fitted or top-dose-only effect, or another doubt; inactive means no such curve, though single readings can be large; an effect the other way counts as inactive or inconclusive;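 further: IP1 builds up when IMPase is blocked and the TR-FRET signal falls; nearly all actives have a fitted effect of over 50% in size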
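CHO-M1, 2000 cells/well, 16–30 h culture; cpd + low Li+, 30 min 37C; lysis with d2-IP1/Eu-anti-IP1 Ab, 10 min RT; TR-FRET 665/620 ratio and 620 channel; AC50 via Hill.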
ALDH1A1 block = inhibitors of human aldehyde dehydrogenase 1A1; P00352; Purified ALDH1A1, NADH fluorescence, propionaldehyde substrate; Potency, µM (doses to about 75.3 µM), most hits filed as inhibitors; 7.3% of 220,000 active; AID 1030
Of the large screens only hits and unclear results are named; the others gave an inactive call. Unless noted, the call rests on the fitted dose curve; in most records, active means well fitted inhibition curve with a large enough effect (not every such curve was filed as active); inconclusive means small, poorly fitted or top-dose-only effect, or another doubt; inactive means no such curve, though single readings can be large or run the other way.

COc1ccc(-n2cnnc2SCC(=O)c2ccc(S(=O)(=O)N3CCOCC3)cc2)cc1	PNC inhibitor inconclusive, ALDH1A1 block 1.4µM
Nc1ncnc2c1nc(Br)n2[C@@H]1O[C@H]2COP(=O)(O)O[C@@H]2[C@H]1O	IMPase cell inh inconclusive (no result: PNC inhibitor, HPGD block, IMPase Li inh, ALDH1A1 block)
Cc1ccc(S(=O)(=O)c2nc(C(C)(C)C)oc2N2CCOCC2)cc1	ALDH1A1 block 10µM
Cc1ccc(N2C(=O)c3oc4cc(C)c(C)cc4c(=O)c3C2c2cccc(O)c2)nc1 (stereo not drawn)	none (no result: PNC inhibitor, HPGD block, ALOX12 inhib, IMPase Li inh, ALDH1A1 block)
CCCn1c(Sc2nc3c(c(=O)[nH]c(=O)n3C)n2CCC)nc2c1c(=O)[nH]c(=O)n2C	HPGD block 14µM
COc1cc(OC)cc(-c2nc3cc(C)ccc3o2)c1	PNC inhibitor -116.6, HPGD block inconclusive, ALDH1A1 block inconclusive
O=C(CCCn1c(SCC(=O)c2ccc(O)c(O)c2)nc2ccccc2c1=O)NCC1CCCO1 (stereo not drawn)	PNC inhibitor inconclusive, HPGD block 5.01µM, ALOX12 inhib inconclusive, ALDH1A1 block 17.8µM
COc1cccc(Nc2ncc3nc(C)c(=O)n(-c4ccccc4)c3n2)c1	ALDH1A1 block inconclusive (no result: IMPase cell inh, PNC inhibitor, HPGD block, ALOX12 inhib)
O=C(O)CCCC(=O)Nc1ccc(OCc2nc3ccccc3s2)cc1	ALDH1A1 block 1.8µM (no result: IMPase cell inh, PNC inhibitor, HPGD block, ALOX12 inhib)
Cc1cc(C(=O)COC(=O)c2ccc3c(c2)OCO3)c(C)n1CC1CCCO1 (stereo not drawn)	none (no result: IMPase cell inh, PNC inhibitor, HPGD block, ALOX12 inhib)
O=C(Nc1ccccc1)c1ccc(S(=O)(=O)N2CCOCC2)cc1	PNC inhibitor inconclusive
Cc1occc(=O)c1OC(=O)Nc1ccc(Cl)c(Cl)c1	PNC inhibitor -113 (no result: IMPase cell inh)
Cn1nc(C(=O)Nc2sc3c(c2C#N)CCCC3)ccc1=O	ALDH1A1 block 2.2µM (no result: IMPase cell inh, PNC inhibitor, HPGD block, ALOX12 inhib)
O=C(NC1=NCCS1)c1ccc2c(c1)C(=O)N(Cc1ccco1)C2=O	PNC inhibitor inconclusive, ALDH1A1 block 16µM
O=c1[nH]c2ccc(NC(=S)Nc3ccccc3Cl)cc2[nH]1	HPGD block 22.4µM, ALDH1A1 block 6.31µM
O=C1CCCC=C1[C@@H](O)CCOCc1ccccc1	none (no result: IMPase cell inh, PNC inhibitor, HPGD block, ALOX12 inhib, IMPase Li inh)
Cc1ccc(CNc2ncc(-c3ccc4c(c3)OCO4)n2C)cc1	PNC inhibitor inconclusive, ALDH1A1 block 15.8µM
CCO/C(C)=C1\C(=O)Nc2ccccc21	none (no result: HPGD block, IMPase Li inh)
COC(=O)c1ccc(-c2noc(CN(C)CCC3CCCCO3)n2)cc1 (stereo not drawn)	ALDH1A1 block 8.9µM (no result: IMPase cell inh, PNC inhibitor, HPGD block, ALOX12 inhib)
COC(=O)Cc1nnc(NC(=O)C(C)C)s1	PNC inhibitor inconclusive
Cc1ccc(NC2=CC(=O)C(=O)c3ccccc32)cc1	IMPase cell inh inconclusive, HPGD block 20µM, ALDH1A1 block inconclusive
O=C1NCC(O)=C1C=Nc1ccccc1O	none (no result: IMPase cell inh, PNC inhibitor, HPGD block, ALOX12 inhib, IMPase Li inh)
CCCCN(CCCC)CCNC(=O)CSCc1ccc(C)cc1	ALDH1A1 block 28µM (no result: IMPase cell inh, PNC inhibitor, HPGD block, ALOX12 inhib)
O=C(O)c1cc([N+](=O)[O-])ccc1NCCO	none (no result: IMPase cell inh)
C/C(=C\c1ccccc1)C(=O)N1CCN(c2cccc(C(F)(F)F)c2)CC1	PNC inhibitor -91.0, HPGD block 25.1µM (no result: IMPase cell inh)
CC1(C)[C@@H]2CC[C@]1(CC(=O)O)[C@H](Cl)C2	none (no result: IMPase cell inh, PNC inhibitor)
COCCN=c1scc(-c2ccco2)n1/N=C/c1ccc(O)c(O)c1O	ALDH1A1 block 8.9µM (no result: IMPase cell inh, PNC inhibitor, HPGD block, ALOX12 inhib)
CCOC(=O)CC(=O)CSc1ncnc2c1oc1ccccc12	IMPase cell inh inconclusive, HPGD block 14µM, IMPase Li inh 8.9µM
COC(=O)C/C=C\[C@@H](C)[C@@H](/C=N\O[C@@H]1O[C@H](COC(C)=O)[C@H](OC(C)=O)[C@H](OC(C)=O)[C@H]1OC(C)=O)OC	none (no result: IMPase cell inh, PNC inhibitor, HPGD block, ALOX12 inhib, IMPase Li inh)
O=S(=O)(c1cnc[nH]1)N1CCc2ccccc21	ALDH1A1 block 20µM
C/C(=N/NC(=O)c1ccoc1C)c1ccc(NC(=O)C2CCCC2)cc1	PNC inhibitor -87 (no result: IMPase cell inh)
CC(C)c1ccc(NC(=S)Nc2ccc3[nH]c(=O)[nH]c3c2)cc1	ALDH1A1 block 39.8µM (no result: IMPase cell inh, PNC inhibitor, HPGD block, ALOX12 inhib, IMPase Li inh)
O=C(CNC1CCCCCC1)Nc1ccccc1N1CCCCC1	none
CCOCC(=O)Nc1cc(S(=O)(=O)N2CCOCC2)ccc1N1CCCCC1	ALDH1A1 block 2.82µM (no result: IMPase cell inh, PNC inhibitor, HPGD block, ALOX12 inhib)
CCCc1cc(=O)[nH]c(-n2[nH]c3c(c2=O)CCCC3)n1	HPGD block 22µM, ALDH1A1 block 24µM
Cn1c(-c2ccc(-c3ccccc3)cc2)c[nH]c1=S	IMPase cell inh inconclusive, ALOX12 inhib inconclusive (no result: HPGD block, IMPase Li inh)
CCOC(=O)c1c(NC(=O)C(C)N2CCN(C(=O)c3ccco3)CC2)sc2c1CCCC2 (stereo not drawn)	HPGD block inconclusive, ALDH1A1 block 22µM
Cc1c(NC(=O)c2nc3ccccc3nc2N2CCCCC2)cccc1[N+](=O)[O-]	none (no result: PNC inhibitor, HPGD block, ALOX12 inhib, IMPase Li inh, ALDH1A1 block)
CC(=O)N/C(=C/c1ccccc1)C(=O)N1CCCCC1	PNC inhibitor inconclusive, ALDH1A1 block inconclusive (no result: HPGD block, IMPase Li inh)
C/C=C/Cn1c(SCCCc2ccccc2)nc2c1c(=O)[nH]c(=O)n2C	PNC inhibitor -119, ALDH1A1 block inconclusive
O=C(c1cc(-c2ccc(O)cc2)on1)N1CCc2ccccc2C1	HPGD block 13µM, ALDH1A1 block inconclusive
